The record followed here is PubChem BioAssay (NCATS).

Unmarked numbers belong to inactive results. Inconclusive results are not listed. Active and inactive are the calls of the source. The call rests on the fitted dose curve; in most records, active means well fitted curve in the direction sought with a large enough effect; inconclusive means small, poorly fitted or top-dose-only effect, or another doubt; inactive means no such curve, though single readings can be large; an effect the other way counts as inactive or inconclusive.

In test [1] the test system is Zika virus NS2B-NS3 protease (linked construct). As to the kind of experiment: Primary screen NINDS Rhodamine qHTS for Zika virus inhibitors (AID 1347160). Further: nearly all actives have a fitted effect of over 55% in size. Further: potency means the concentration at half of the fitted maximal effect. Summed up: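 Rhodamine110-peptide cleavage (1.5 µM substrate) by 25 nM linked NS2B-NS3 enzyme at pH 8.0 (Tris, Tween 20), after 15 min RT preincubation with compounds; 15-min fluorescence change normalized to controls and Hill-fitted.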
Background: In qHTS, concentration-response curves come from the screen itself.

The nature of test [2]: HPAF-II Cancer Cell Toxicity qHTS against the NCATS CANVASS Library (AID 1347346). Further: series mostly up to about 38 µM; nearly all actives have a fitted effect of over 55% in size. The method in brief: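 1000 HPAF-II cells/well; 4 h pre-incubation; 11-pnt compound titration; 72 h, 37 degrees C/5% CO2; CellTiter-Glo, 15 min RT; luminescence read.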
Test [3] can be described thus: OV-SAHO Cancer Cell Toxicity qHTS against the NCATS CANVASS Library (AID 1347348). Further: series mostly up to about 38 µM; nearly all actives have a fitted effect of over 55% in size. Summed up: (§1)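 Viability was assessed by adding CellTiter-Glo reagent to treated cultures and reading luminescence after 15min at room temperature. Treatment lasted 72 h at 37 degrees C/5% CO2, using an 11-point series on 1000 cells/well.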
A short description of test [4]: U-118MG Cancer Cell Toxicity qHTS against the NCATS CANVASS Library (AID 1347351). The method in brief:
as §1

The nature of test [5]: COV-362 Cancer Cell Toxicity qHTS against the NCATS CANVASS Library (AID 1347352). Further: series mostly up to about 38 µM. Summed up:
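1000 cells/well, 4 h pre-incubation 37 °C/5% CO2; 11-pnt titration; 72 h; CellTiter-Glo 15 min RT, luminescence.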

A short description of test [6]: HEK293 18hr Apoptosis Induction qHTS against the NCATS CANVASS Library (AID 1347357). The method in brief:
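HEK293 cells (500 per well, DMEM with 10% FBS) were treated with natural products, incubated 18 hours at 37 degrees C, then caspase-3/7 activity was read by Caspase-Glo luminescence after 15 min at room temperature.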

A short description of test [7]: HPAF-II 12hr Apoptosis Induction qHTS against the NCATS CANVASS Library (AID 1347358). Summed up:
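Caspase-Glo 3/7 luminescence (DEVD substrate) reports caspase activity in HPAF-II cells after 12 h compound treatment at 37 degrees C. Compounds were tested in an 11-point series. Doxorubicin served as control.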

Test [8] in a line: HEK293 24hr Apoptosis Induction qHTS against the NCATS CANVASS Library (AID 1347359). Summed up: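 HEK293 cells (500/well, DMEM + 10% FBS) were exposed to compounds in an 11-point series for 24 hours at 37 degrees C, then caspase-3/7 activity was read by Caspase-Glo DEVD luciferase luminescence after 15 min.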
Test [9] can be described thus: HPAF-II 18hr Apoptosis Induction qHTS against the NCATS CANVASS Library (AID 1347360). Summed up: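 HPAF-II cells (500/well, DMEM + 10% FBS) were exposed to compounds for 18 hours at 37 degrees C. Caspase-3/7 activity was then read by Caspase-Glo 3/7 luminescence after 15 min at room temperature.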
A short description of test [10]: HEK293 12hr Apoptosis Induction qHTS against the NCATS CANVASS Library (AID 1347361). Summed up: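 Read-out: Caspase-Glo 3/7 luminescence (DEVD substrate), 15 min RT. Preceded by 12 h compound exposure of HEK293, 500 cells/well, 11-pt qHTS titration; doxorubicin titration as control.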
Test [11] deals with Luciferin 4-monooxygenase (Photinus pyralis) (UniProt P08659). The test can be described thus: Firefly luciferase counterscreen qHTS: Assay Interference Panel against the NCATS CANVASS Library (AID 1347363). Further: series mostly up to about 57 µM. The method in brief: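 Purified P. pyralis luciferase was added to compounds (11-point series) preincubated 15 min at room temperature with substrate containing 0.013 mM D-luciferin and 0.013 mM ATP; luminescence was read after 5 min.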
For orientation: A counterscreen serves to expose hits that act by an unwanted route or on another target.

The nature of test [12]: MCF7 Cancer Cell Toxicity qHTS against the NCATS CANVASS Library (AID 1347369). Summed up: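 MCF7, 500 cells/well; cpds 11-pt qHTS; 72 hr, 37C/5% CO2; CellTiterGlo ATP luminescence.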
Test [13] is described as follows: qHTS for ATAD5 Antagonist screened against the NCATS CANVASS Library (AID 1347370).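 Further: HEK293T cells carrying an ATAD5 luciferase reporter co-treated with 10 µM 5-fluorouridine; series mostly up to about 46 µM; nearly all actives have a fitted effect of over 65% in size.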 The method in brief: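 HEK293T-ATAD5 luc reporter, 2000 cells/well; 5hr attach; cpd + 10 uM 5-FUrd; 16hr 37C, 5% CO2. Readouts: CellTiter-Fluor fluorescence (1hr), then Amplite luciferase luminescence (30min RT).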
Test [14] can be described thus: J3T Cancer Cell Toxicity qHTS against the NCATS CANVASS Library (AID 1347371). The method in brief:
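Dog glioma J3T, 500 cells/well; cpd 11-pt qHTS; 72 hr, 37C/5% CO2; CellTiterGlo ATP luminescence readout.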

For test [15], the target named is Nuclear receptor subfamily 1 group I member 3 (Homo sapiens) (UniProt Q14994). As to the kind of experiment: qHTS for Constitutive Androstane Receptor (CAR) Antagonist screened against the NCATS CANVASS Library (AID 1347372).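 Further: cells stimulated with 50 nM CITCO agonist so inhibition reflects antagonism; luciferase from CYP2B6 promoter reporter driven by hCAR in HepG2 cells; series mostly up to about 46 µM.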 The method in brief: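 Cells were seeded and left 4hr to attach, then received compound at 11 concentrations and 50 nM CITCO. Following 24hr incubation, fluorescence viability and luciferase luminescence were read sequentially.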

A short description of test [16]: 10-beta competent E. coli microbial cell viability qHTS against the NCATS CANVASS Library (AID 1347376). Further: series mostly up to about 46 µM. Summed up:
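Luminescence from BacTiter-Glo ATP detection served as the viability read-out; bacteria (0.2 OD) had been incubated overnight at 37C with pin-transferred compounds at 11 concentrations.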

Test [17] is described as follows: qHTS for Inflammasome Signaling Inhibitors: IL-1-beta AlphaLISA screen against the NCATS CANVASS Library (AID 1347379).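 Further: human THP-1 cells primed with LPS then triggered with ATP.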 Summed up: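 THP-1, 1 hr compound pre-incubation, then LPS 250 ng/mL + ATP 1.25 mM (final); 16 hr total with compound; IL-1B AlphaLISA, ex 680/em 615 nm; 11-point qHTS, up to 57.5 uM final.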
Test [18] can be described thus: Inflammasome Signaling qHTS Counterscreen: IL-1-beta AlphaLISA counterscreen against the NCATS CANVASS Library (AID 1347381).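 Further: cell-free check with purified IL-1β in medium and no THP-1 cells; series mostly up to about 57 µM.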 The method in brief: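 Here, no cellular stimulation occurs; compounds in an 11-point series meet 4 pg purified IL-1-beta directly. Bead-based AlphaLISA detection follows (1 h acceptor/antibody, then 30 min donor, dark, room temperature), with excitation at 680 nm.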

Test [19] can be described thus: Cytotoxicity qHTS for assessment of Hepg2 cells membrane integrity screened against the NCATS CANVASS Library (AID 1347387). The method in brief:
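LDH release read by fluorescence (560 nm ex/590 nm em) after CytoTox-ONE addition and 10 min RT; signal tracks lysed cells. HepG2, 2000 cells/well, plated overnight; compound 5 hr, 37C, 5% CO2, final 0.59 nM - 46 uM, 11 points.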

A short description of test [20]: Vero-766 cells viability qHTS against the NCATS CANVASS Library: Counterscreen for Zika virus inhibition assay (AID 1347394). Further: series mostly up to about 46 µM; nearly all actives have a fitted effect of over 60% in size. Summed up:
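Uninfected Vero 766 (African green monkey) cells, 1000/well, attached overnight, then exposed 72 h at 37C to compounds (11-point qHTS). Viability read by CellTiter-Glo luminescence; media-only wells served as 100% inhibition.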

Nuclear receptor subfamily 1 group I member 3 (Homo sapiens), sequence (Q14994 whole entry, looked up): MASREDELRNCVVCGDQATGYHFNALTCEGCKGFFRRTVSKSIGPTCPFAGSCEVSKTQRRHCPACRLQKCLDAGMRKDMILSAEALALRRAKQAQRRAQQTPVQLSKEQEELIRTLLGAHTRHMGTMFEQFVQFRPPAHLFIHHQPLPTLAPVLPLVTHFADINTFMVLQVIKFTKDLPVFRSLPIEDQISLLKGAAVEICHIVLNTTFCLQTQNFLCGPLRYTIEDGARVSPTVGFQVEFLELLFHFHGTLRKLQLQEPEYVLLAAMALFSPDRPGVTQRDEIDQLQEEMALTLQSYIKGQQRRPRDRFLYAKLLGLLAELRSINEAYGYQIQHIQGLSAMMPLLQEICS
Luciferin 4-monooxygenase (Photinus pyralis), sequence (P08659 whole entry, looked up): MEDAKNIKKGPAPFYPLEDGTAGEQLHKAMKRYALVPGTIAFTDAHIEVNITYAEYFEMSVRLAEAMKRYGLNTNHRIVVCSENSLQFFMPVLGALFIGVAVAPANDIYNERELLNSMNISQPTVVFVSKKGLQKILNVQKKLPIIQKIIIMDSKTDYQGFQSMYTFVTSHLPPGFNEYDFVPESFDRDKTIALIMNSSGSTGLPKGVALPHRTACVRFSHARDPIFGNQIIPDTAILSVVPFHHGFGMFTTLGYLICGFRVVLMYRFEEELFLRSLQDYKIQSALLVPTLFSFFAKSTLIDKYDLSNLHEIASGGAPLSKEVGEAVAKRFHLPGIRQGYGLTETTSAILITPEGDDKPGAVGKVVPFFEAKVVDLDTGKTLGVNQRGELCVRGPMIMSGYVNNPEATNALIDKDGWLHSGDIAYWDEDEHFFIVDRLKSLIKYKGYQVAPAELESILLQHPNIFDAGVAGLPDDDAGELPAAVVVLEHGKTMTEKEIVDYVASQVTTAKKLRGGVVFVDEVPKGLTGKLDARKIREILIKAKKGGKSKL

On to `C=C1C[C@@]23C=CC(=O)[C@@](C)(CCC(=O)Nc4c(O)ccc(C(=O)O)c4O)C2C[C@@H]1CC3` (stereo partly drawn), for which the Potency in test [1] is 27.7 µM (active). The Potency entry in [2], in test [3], in test [4], in test [5], in [6] and in test [7] was “inactive” each time. In addition, the Potency result in test [8], in [9], in [10], in [11], in [12] and in test [13] was “inactive” in each case. The Potency result in [14], in [15], in [17] and in [20] was “inactive” throughout. For the same compound, the outcome in test [16], in test [18] and in [19] was inactive.

`C/C1=C\CC(=O)/C=C/C=C\c2csc(n2)[C@@H](C)NC(=O)C[C@@](S)([C@@H](C)C(=O)O)CC1`: the Potency in test [1] was 7.82 µM (active). The Potency entry in [2], in [3], in test [4], in [5], in test [6] and in test [7] was “inactive” throughout. Besides, the Potency result in test [8], in [9], in test [10], in test [12], in [13] and in test [14] was “inactive” each time. The Potency entry in test [15], in [17] and in test [20] was “inactive” throughout. Also, the compound was classed as inactive in [16], in test [18] and in test [19].

Regarding `O=Cc1ccc2n1C[C@@]1(C[C@H](O)[C@@H](CO)O1)OC2`, the Potency entry in [1], in test [2], in test [3], in test [4], in test [5] and in test [6] was “inactive” throughout. The Potency result in [7], in test [8], in [9], in test [10], in test [11] and in [12] was “inactive” in each case. Besides, the Potency entry in [13], in test [14], in test [15], in [17] and in test [20] was “inactive” in each case. Besides, the result in test [16], in [18] and in [19] was inactive.

In the case of `CN1C(=O)C2C(N=CN2C)N(C)C1=O` (stereo not drawn), the Potency result in [1], in [2], in test [3], in test [5], in [6] and in [7] was “inactive” in each case. The Potency entry in test [8], in [9], in test [10], in [11], in test [12] and in test [13] was “inactive” each time. The Potency entry in test [14], in test [15], in test [17] and in test [20] was “inactive” in each case. Also, the compound was called inactive in test [16], in test [18] and in test [19].

In the case of `C[C@@]12CCC[C@@](C)(C(=O)O)[C@H]1CC[C@]13C[C@H]4C[C@H](O[C@@]4(C)C1)[C@H]32`, the Potency in [1] is 3.92 µM (active). For the same compound, the Potency entry in test [2], in test [3], in [4], in test [5], in test [6] and in test [7] was “inactive” throughout. The Potency result in [8], in [9], in test [10], in test [11], in [12] and in [13] was “inactive” in each case. In addition, the Potency result in test [14], in test [15], in [17] and in test [20] was “inactive” in each case. For the same compound, the result in test [16], in [18] and in [19] was inactive.
